# Records with an inconclusive call do not appear. The source made the active and inactive calls. Unless noted, the call rests on the fitted dose curve; in most records, active means well fitted inhibition curve with a large enough effect; inconclusive means small, poorly fitted or top-dose-only effect; inactive means flat fitted curve, though single readings scatter.
# What was measured:
# [1] = qHTS for identification of novel therapeutic agents for treatment of microphthalmiaassociated transcription factor (MiT) renal cell carcinoma (RCC) (AID 1963991; calls by dose curve; further: potency means the concentration at half of the fitted maximal effect); conditions: CellTiter-Glo, 48 h; for z-score: stronger effect = lower value; for Potency: active = Z-AUC below -0.8 in all three lines
# Outline: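 Three TFE3-fusion RCC cell lines (UOK109, UOK124, UOK145), 500 cells/well, were exposed to the 1912-compound MIPE 4.0 library for 48 hours at 37 C. Viability was read by CellTiter-Glo luminescence, normalised to DMSO (100%) and empty wells (0%), with 11-concentration curve fits.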
# [2] = qHTS drug screen for cell cycle checkpoint inhibitors in PARPi-resistant BRCA-mutant ovarian cancer cell lines. (AID 1963452; calls by dose curve; further: potency means the concentration at half of the fitted maximal effect); conditions: PEO1/OlaR viability, CellTiter-Glo luminescence, 96 h; for Z-AUC: stronger effect = lower value
# Outline: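 PEO1, PEO4 and PEO1/OlaR ovarian cancer cells, 600 per well, exposed 96 h at 37C to a dilution series. Viability read by CellTiter-Glo luminescence, normalized to DMSO and empty wells; activity summarized as Z-AUC.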
# [3] = qHTS profiling for inhibitors of Plasmodium falciparum proliferation (AID 504749);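 further: 0% = DMSO vehicle and full inhibition = artemisinin control; nearly all actives have a fitted effect of over 60% in size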; conditions: P. falciparum in erythrocytes, SYBR Green DNA, 72 h
# Outline: (§1)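 Each compound contacts P. falciparum-infected red blood cells for 72 h at 37 C; lysis buffer (Tris, EDTA, saponin, Triton X, SYBR Green I) is added and fluorescence measured next morning; values normalized to controls.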
# 3D7 = assay: as above; conditions: P. falciparum in erythrocytes, SYBR Green DNA, 72 h; series mostly up to 28.7 µM
# Outline: as §1
# 7G8 = assay: as above; conditions: P. falciparum in erythrocytes, SYBR Green DNA, 72 h; series mostly up to 28.7 µM
# Outline: as §1
# AA1029 = assay: as above; conditions: P. falciparum in erythrocytes, SYBR Green DNA, 72 h; series mostly up to 28.7 µM
# Outline: as §1
# ATS189 = assay: as above; conditions: P. falciparum in erythrocytes, SYBR Green DNA, 72 h; series mostly up to 28.7 µM
# Outline: as §1
# ATS95 = assay: as above; conditions: P. falciparum in erythrocytes, SYBR Green DNA, 72 h; series mostly up to 28.7 µM
# Outline: as §1
# C2A = assay: as above; conditions: P. falciparum in erythrocytes, SYBR Green DNA, 72 h; series mostly up to 28.7 µM
# Outline: as §1
# CP185 = assay: as above; conditions: P. falciparum in erythrocytes, SYBR Green DNA, 72 h; series mostly up to 28.7 µM
# Outline: as §1
# CP191 = assay: as above; conditions: P. falciparum in erythrocytes, SYBR Green DNA, 72 h; series mostly up to 28.7 µM
# Outline: as §1
# AS120 = assay: as above; conditions: P. falciparum in erythrocytes, SYBR Green DNA, 72 h; series mostly up to 28.7 µM
# Outline: as §1
# [4] = TFE3-RCC UOK109 viability, measured here: UOK109 Z-AUC
# [5] = TFE3-RCC viability, measured here: UOK124 Z-AUC
# [6] = TFE3-RCC viability, measured here: UOK145 Z-AUC
# [7] = measured here: PEO1 parental Z-AUC
# [8] = at 28.7 µM (top of the series), parasite line A
# [9] = at 28.7 µM (top of the series), parasite line B
# [10] = at 12.8 µM (top of the series), parasite line A
# [11] = at 12.8 µM (top of the series), parasite line B
structure (smiles),measurement,setting,value
C[C@]12CCC3=C4CCC(=O)C=C4CC[C@@H]3[C@H]1CC[C@@]2(O)CC#N,z-score,[1]; [4],0.693
same,z-score,[1]; [5],0.709
same,z-score,[1]; [6],-0.023
Cc1cn([C@@H]2C[C@@H](O)[C@H](CO)O2)c(=O)[nH]c1=O,Z-AUC,[2],0.721 (inactive)
same,Z-AUC,[2]; [7],0.778
same,Z-AUC,[2]; measured here: PEO4 Z-AUC,0.771
same,z-score,[1]; [4],0.973
same,z-score,[1]; [5],1.9
same,z-score,[1]; [6],0.117
CS(=O)(=O)c1ccc(C2=C(c3ccccc3)C(=O)OC2)cc1,Z-AUC,[2],0.327 (inactive)
same,Z-AUC,[2]; [7],0.543
same,Z-AUC,[2]; measured here: PEO4 Z-AUC,0.0438
same,z-score,[1]; [4],0.605
same,z-score,[1]; [5],0.766
same,z-score,[1]; [6],0.708
same,"activity, negative = inhibition",[3]; [8],0.606% (inactive)
same,"activity, negative = inhibition",[3]; [9],18.5% (inactive)
same,Potency,3D7,inactive
same,Potency,7G8,inactive
same,Potency,AA1029,inactive
same,Potency,ATS189,inactive
same,Potency,ATS95,inactive
same,Potency,C2A,inactive
same,outcome,CP185,inactive
same,outcome,CP191,inactive
Cc1nc2c([nH]1)CCN(C(=O)c1ccc(NC(=O)c3ccccc3-c3ccccc3)cc1)c1ccccc1-2,Z-AUC,[2],0.604 (inactive)
same,Z-AUC,[2]; [7],0.56
same,Z-AUC,[2]; measured here: PEO4 Z-AUC,0.851
same,z-score,[1]; [4],-0.104
same,z-score,[1]; [5],0.486
same,z-score,[1]; [6],0.369
CN(C)CCN(C)C(=O)c1ccc(NC(=O)Nc2ccc(-c3nc(N4CCOCC4)c4ccn(CC(F)(F)F)c4n3)cc2)cc1,Z-AUC,[2],-1.1 (inactive)
same,Z-AUC,[2]; [7],-1.35
same,Z-AUC,[2]; measured here: PEO4 Z-AUC,-1.82
same,Potency,[1]; TFE3-RCC UOK109 viability,1320 nM (active)
same,z-score,[1]; [4],-2.71
same,z-score,[1]; [5],-3.06
same,z-score,[1]; [6],-1.67
C[C@@H](O)[C@H]1C(=O)N2C(C(=O)OCOC(=O)C(C)(C)C)=C(SC3CN(C4=NCCS4)C3)[C@H](C)[C@H]12,z-score,[1]; [4],1.65
same,z-score,[1]; [5],-0.138
same,z-score,[1]; [6],0.788
Cc1ccc(C(=O)N(CCCN)[C@@H](c2oc3cc(Cl)ccc3c(=O)c2Cc2ccccc2)C(C)C)cc1,Potency,[2],8710 nM (active)
same,Z-AUC,[2]; [7],-2.6
same,Z-AUC,[2]; measured here: PEO4 Z-AUC,-2.5
same,Potency,[1]; TFE3-RCC UOK109 viability,37200 nM (active)
same,z-score,[1]; [4],-1.98
same,z-score,[1]; [5],-1.71
same,z-score,[1]; [6],-2
CN(C)c1nc(Cc2ccc(NC(=O)c3ccc(C(F)(F)F)cc3)cc2)nc(N(C)C)c1CC(=O)O,z-score,[1]; [4],0.568
same,z-score,[1]; [5],0.491
same,z-score,[1]; [6],0.741
NS(=O)(=O)c1cc(Cl)c(Cl)c(S(N)(=O)=O)c1,Z-AUC,[2],0.54 (inactive)
same,Z-AUC,[2]; [7],0.261
same,Z-AUC,[2]; measured here: PEO4 Z-AUC,0.359
same,z-score,[1]; [4],0.846
same,z-score,[1]; [5],0.351
same,z-score,[1]; [6],1.23
same,"activity, negative = inhibition",[3]; [10],1.59% (inactive)
same,"activity, negative = inhibition",[3]; [11],6.65% (inactive)
same,Potency,3D7,inactive
same,Potency,AA1029,inactive
same,Potency,AS120,inactive
same,Potency,ATS189,inactive
same,Potency,ATS95,inactive
same,Potency,C2A,inactive
same,outcome,CP185,inactive
same,outcome,CP191,inactive
COc1ccc(-c2ccc3ncc4c(c3c2)n(-c2ccc(N3CCNCC3)c(C(F)(F)F)c2)c(=O)n4C)cn1,Potency,[2],123 nM (active)
same,Z-AUC,[2]; [7],-2.24
same,Z-AUC,[2]; measured here: PEO4 Z-AUC,-2.26
same,Potency,[1]; TFE3-RCC UOK109 viability,1480 nM (active)
same,z-score,[1]; [4],-2.72
same,z-score,[1]; [5],-3.95
same,z-score,[1]; [6],-3.85
C=C1c2cccc(O)c2C(O)=C2C(=O)[C@@]3(O)C(O)=C(C(N)=O)C(=O)[C@@H](N(C)C)[C@@H]3[C@@H](O)[C@H]12,Z-AUC,[2],-0.114 (inactive)
same,Z-AUC,[2]; [7],-0.453
same,Z-AUC,[2]; measured here: PEO4 Z-AUC,-0.502
same,z-score,[1]; [4],1.5
same,z-score,[1]; [5],0.336
same,z-score,[1]; [6],0.104
same,"activity, negative = inhibition",[3]; [10],-22.9% (inactive)
same,"activity, negative = inhibition",[3]; [11],-19.4% (inactive)
same,Potency,3D7,inactive
same,Potency,AA1029,inactive
same,Potency,AS120,inactive
same,Potency,ATS189,inactive
same,Potency,ATS95,inactive
same,Potency,C2A,inactive
same,outcome,CP185,inactive
same,outcome,CP191,inactive
COc1ccnc(CS(=O)c2nc3ccc(OC(F)F)cc3[nH]2)c1OC (configuration not stated),Z-AUC,[2],1.71 (inactive)
same,Z-AUC,[2]; [7],1.02
same,Z-AUC,[2]; measured here: PEO4 Z-AUC,1.19
same,"activity, negative = inhibition",[3]; [8],-7.9% (inactive)
same,"activity, negative = inhibition",[3]; [9],-10.6% (inactive)
same,Potency,3D7,inactive
same,Potency,7G8,inactive
same,Potency,AA1029,inactive
same,Potency,AS120,inactive
same,Potency,ATS189,inactive
same,Potency,ATS95,inactive
same,Potency,C2A,inactive
same,outcome,CP185,inactive
same,outcome,CP191,inactive
CO[C@H]1/C=C\O[C@@]2(C)Oc3c(C)c(O)c4c(O)c(c5c(nc6cc(C)ccn65)c4c3C2=O)NC(=O)C(C)=CC=C[C@H](C)[C@H](O)[C@@H](C)[C@@H](O)[C@@H](C)[C@H](OC(C)=O)[C@H]1C,z-score,[1]; [4],0.788
same,z-score,[1]; [5],1.17
same,z-score,[1]; [6],0.817
CCCCCOC(=O)Nc1nc(=O)n([C@@H]2O[C@H](C)[C@@H](O)C2O)cc1F (some centres not stated),z-score,[1]; [4],0.259
same,z-score,[1]; [5],0.348
same,z-score,[1]; [6],0.317
CCN(CCO)CCCOc1ccc2c(Nc3cc(CC(=O)Nc4cccc(F)c4)[nH]n3)ncnc2c1,Z-AUC,[2],-0.614 (inactive)
same,Z-AUC,[2]; [7],-0.629
same,Z-AUC,[2]; measured here: PEO4 Z-AUC,-1.66
same,z-score,[1]; [4],0.018
same,z-score,[1]; [5],0.316
same,z-score,[1]; [6],0.045
CCC[C@H](Nc1nc(-c2ccc(NC(=O)NCC)c(OC)c2)ncc1C)c1cccnc1,Potency,[2],8.7 nM (active)
same,Z-AUC,[2]; [7],-2.97
same,Z-AUC,[2]; measured here: PEO4 Z-AUC,-3.47
same,Potency,[1]; TFE3-RCC UOK109 viability,37.2 nM (active)
same,z-score,[1]; [4],-2.33
same,z-score,[1]; [5],-3.81
same,z-score,[1]; [6],-2.31
Cc1ccc(C(=O)N(CCCN)[C@@H](c2nc3cc(Cl)ccc3c(=O)n2Cc2ccccc2)C(C)C)cc1,Potency,[2],9.8 nM (active)
same,Z-AUC,[2]; [7],-2.53
same,Z-AUC,[2]; measured here: PEO4 Z-AUC,-2.45
same,Potency,[1]; TFE3-RCC UOK109 viability,1.66 nM (active)
same,z-score,[1]; [4],-2.23
same,z-score,[1]; [5],-1.53
same,z-score,[1]; [6],-1.7
O=C1NC(=O)C(c2cnc3ccccn23)=C1c1cn2c3c(cccc13)CN(C(=O)N1CCOCC1)CC2,Z-AUC,[2],-1.3 (inactive)
same,Z-AUC,[2]; [7],-1.91
same,Z-AUC,[2]; measured here: PEO4 Z-AUC,-0.9
same,Potency,[1]; TFE3-RCC UOK109 viability,4180 nM (active)
same,z-score,[1]; [4],-1.6
same,z-score,[1]; [5],-1.78
same,z-score,[1]; [6],-1.46

# — PubChem BioAssay (NCATS)
